According to the supplement of paper PMC3334620:
In all, about 33,000 sequences were measured (“E-score (-0.5 to 0.5)”: median about -0.0034, highest 2% from about 0.25 on). The sample holds the highest values, similar sequences and a random draw of the others, so the mix is not that of the screen.

Target: T1, Yap3 (UniProt P38749)
T1 sequence: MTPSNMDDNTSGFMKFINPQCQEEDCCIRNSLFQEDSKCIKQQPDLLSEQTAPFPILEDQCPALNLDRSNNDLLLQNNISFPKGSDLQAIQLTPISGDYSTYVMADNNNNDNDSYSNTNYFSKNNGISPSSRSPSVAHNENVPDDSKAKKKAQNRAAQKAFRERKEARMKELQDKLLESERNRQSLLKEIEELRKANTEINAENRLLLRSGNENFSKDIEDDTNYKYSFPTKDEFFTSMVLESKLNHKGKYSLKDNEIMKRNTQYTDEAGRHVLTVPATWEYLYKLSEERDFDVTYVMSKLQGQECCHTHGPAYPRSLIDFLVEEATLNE
Assay: PBM E-score (8-mer binding enrichment) (E-score (-0.5 to 0.5)); higher = stronger / more preferred TF binding
Conditions: protein concentration: 100 nM; construct: GST-full length
Protocol: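 Universal 'all 10-mer' protein binding microarrays (Agilent AMADID 015681) probed with GST-tagged S. cerevisiae TFs (full-length or DBD) made by in vitro transcription/translation (PURExpress), about 100-200 nM. Bound TF was detected with fluorescent anti-GST. Each ungapped 8-mer (which stands for itself and its reverse complement) is scored by the PBM enrichment score (E-score), a modified Wilcoxon-Mann-Whitney statistic from -0.5 to +0.5, computed with the Universal PBM Analysis Suite. Scale: above 0.35 generally sequence-specific binding.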

Sequence | PBM E-score
GATTACGA | 0.291
AAGAACAA | 0.267
AATATGGG | 0.0708
AGAAATTA | 0.202
ATACCTAA | 0.273
CTCGAGAC | 0.124
ATTTTCGG | 0.109
ATTAAGGC | 0.0716
GAATTTCC | 0.277
ACAAAGAA | 0.257
GACTGAAA | 0.0541
AATAGAAG | 0.0527
ATAATAAT | 0.26
GACATACA | 0.256
AGAGAAAT | 0.142
AATAATCA | 0.11
AATCAGAA | 0.0468
GCACGTAA | 0.0393
GCGCTCAA | -0.131
GGAATTAC | 0.235
GACTGAGC | -0.255
AACGATAC | 0.0446
GCAAATCC | 0.156

Sequence | PBM E-score
CAGACAAC | 0.0898
CTATTTTC | 0.114
ACAACCAG | 0.0808
CTGCCCTA | -0.132
CCATTACA | 0.272
AGAACACG | 0.0921
GTGATCGA | 0.282
CTCTATAC | -0.129
TATAAATA | 0.301
CCGTGGAA | -0.00863
CTAATTTA | 0.19
CGTAAATC | -0.00431
CTATTCAC | 0.133
GGATACGA | 0.0439
CTTCACTC | 0.0393
AAATATCA | 0.187
AACGCGAG | 0.126
GCGATTAA | 0.216
CCCATTAA | -0.108
ATTAATAG | 0.228
ACCTGCTG | 0.0821
GAAAAAAA | 0.287
ATTTTTTG | 0.226

Sequence | PBM E-score
CACGAACA | 0.192
GATTTCAA | 0.0767
GTTATAAC | 0.162
AATTTATG | 0.252
AAGCTAAC | 0.0596
ATTATGTA | 0.267
ATTGGTAA | 0.304
CCTCAAGG | -0.145
GTTTATAA | 0.224
CTCTATAA | 0.0647
AATACACA | 0.131
GTGGTAAA | -0.0974
GTCAGTTA | 0.113
GAATATAA | 0.195
CATGGGCA | -0.0447
ACACTTGC | 0.0282
TAACGCTA | 0.023
AACAGTCG | -0.0471
AATTACTA | 0.325
AATCGCTA | -0.00025
CTCTTTGC | 0.00066
GAGAAGCA | -0.118
ATAAAAAA | 0.187

Sequence | PBM E-score
CTTGTTAA | 0.022
ACTACTAA | 0.0558
CCTAAGCG | -0.033
CTTGGTAC | 0.172
CTTACGAC | 0.0511
AAGAGCAC | -0.0358
GTTGCTAA | 0.251
CCTCTGGA | -0.136
ACTTTGTA | 0.0238
CAATTTCA | 0.0657
AAACAGCG | 0.2
TAAAATGA | 0.23
ATATACTA | 0.306
AGTAAATC | 0.159
ATTAGGTA | 0.167
GTAATTAA | 0.259
CATTAGTA | 0.289
GTATAAAC | 0.206
ACTAGTTG | -0.0214
GTTGTTCA | -0.0828
AGAATTCT | 0.124
AATTGTTC | 0.257
AGTGCATC | -0.0272

Sequence | PBM E-score
AACCAGGC | -0.00725
CAATCGGC | -0.0271
AGCAAGTG | -0.0827
GTTAGTTA | 0.169
ATGTGAAA | 0.134
CGCATTGA | 0.125
CAAAACTA | 0.223
AACTATAC | 0.0711
CTGCATTA | -0.0676
CGTCTGAC | 0.066
ATAATCTA | 0.229
CTTTATAC | 0.114
ATTATTAC | 0.269
CGGTTTTA | -0.106
AATTTTAT | 0.266
CGTCCAAC | 0.0756
GCAATTAA | 0.112
CTATTCTC | 0.134
GGAATTAA | 0.233
ACTGAAAC | 0.27
AACGGATA | 0.255
